Measurements published in PubChem BioAssay.
Calls of active or inactive are those of the source.

Assays:
[1] = binders of probe aFSTL3 on microarray, primary screen, stem cell growth factor project, biochemical, small-molecule microarray, fluorescence 635/667 (AID 1064); details: higher = more signal;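 note: measures binding of the biotinylated anti-FSTL3 antibody to printed compounds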
[2] = binders from COS7 lysate, DM2A8 probe, primary screen, torsin A project, cell lysate, small-molecule microarray, fluorescence 635/667 (AID 1065); details: higher = more signal, COS7 lysate expressing mutant human TOR1A
[3] = binders of probe aFGF2 on microarray, primary screen, stem cell growth factor project, biochemical, small-molecule microarray, fluorescence 635/667 (AID 1067); details: higher = more signal;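 note: measures binding of biotinylated aFGF2 protein to printed compounds on slides; z-score merges feature fluorescence and signal-to-noise across triplicate slides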
[4] = binders of probe aFGF10 on microarray, primary screen, stem cell growth factor project, biochemical, small-molecule microarray, fluorescence 635/667 (AID 1071); details: higher = more signal;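 note: score merges 667 nm spot intensity and signal to noise from triplicate slides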
[5] = target: Neurogenic locus notch homolog protein 2 (Homo sapiens) (UniProt Q04721); test: Notch2 binders on small-molecule microarrays, primary screen, biochemical, small-molecule microarray, 635 nm fluorescence, stem cell growth factors (AID 1073); details: Notch2 binding, higher = more signal
[6] = target: Pro-neuregulin-1, membrane-bound isoform (Homo sapiens) (UniProt Q02297); test: NRG1 binders on small-molecule microarrays, primary screen, psychiatric disease protein project, biochemical, small-molecule microarray, fluorescence 635/667 (AID 1075); details: NRG1 binding, 635 nm fluorescence, higher = more signal;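 note: score combines 667 nm spot fluorescence with signal to noise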
[7] = tested on: Neuregulin-1 EGF-like domain; test: binders of neuregulin-1 EGF-like domain, primary screen, biochemical, small-molecule microarray, 635 nm fluorescence (AID 1081); details: small-molecule microarray binding, higher = more signal;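 note: binding of the protein to compounds printed on small-molecule microarray slides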
[8] = FRG1 promoter luciferase signal modulators, primary screen, FRG1 inhibition for FSHD, cell-based, C2C12 myotubes, firefly/Renilla luciferase, luminescence (AID 1084); details: higher = more signal, called active from +8 up or from −8 down
[9] = binders of probe aFST on microarray, primary screen, stem cell growth factor project, biochemical, small-molecule microarray, fluorescence 635/667 (AID 1086); details: higher = more signal;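 note: score merges 667 nm fluorescence with signal-to-noise of each printed compound spot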
[10] = binders of probe aHhip on microarray, primary screen, stem cell growth factor project, biochemical, small-molecule microarray, fluorescence 635/667 (AID 1087); details: higher = more signal;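 note: score merges spot fluorescence at 667nm with spot signal to noise ratio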

Sequence of Pro-neuregulin-1, membrane-bound isoform (Homo sapiens) (Q02297 whole entry, looked up, the tested form may be a part, canonical isoform): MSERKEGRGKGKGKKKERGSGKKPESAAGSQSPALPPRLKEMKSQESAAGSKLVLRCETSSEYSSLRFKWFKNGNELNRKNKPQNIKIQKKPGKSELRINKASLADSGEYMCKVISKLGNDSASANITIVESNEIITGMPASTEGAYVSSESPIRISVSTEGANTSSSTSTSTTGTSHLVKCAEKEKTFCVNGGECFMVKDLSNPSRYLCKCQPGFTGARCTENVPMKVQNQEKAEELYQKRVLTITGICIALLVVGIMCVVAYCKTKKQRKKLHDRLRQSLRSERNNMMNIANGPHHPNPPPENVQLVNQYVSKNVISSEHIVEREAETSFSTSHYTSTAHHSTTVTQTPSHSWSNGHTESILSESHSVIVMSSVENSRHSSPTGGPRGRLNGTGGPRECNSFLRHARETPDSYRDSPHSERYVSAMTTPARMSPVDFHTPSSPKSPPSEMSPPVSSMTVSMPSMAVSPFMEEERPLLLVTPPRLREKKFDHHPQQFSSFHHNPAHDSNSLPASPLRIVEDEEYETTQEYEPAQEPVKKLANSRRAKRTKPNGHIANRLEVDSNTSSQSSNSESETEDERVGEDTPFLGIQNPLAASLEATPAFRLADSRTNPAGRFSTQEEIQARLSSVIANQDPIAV
Sequence of Neurogenic locus notch homolog protein 2 (Homo sapiens) (Q04721 whole entry, looked up, canonical isoform): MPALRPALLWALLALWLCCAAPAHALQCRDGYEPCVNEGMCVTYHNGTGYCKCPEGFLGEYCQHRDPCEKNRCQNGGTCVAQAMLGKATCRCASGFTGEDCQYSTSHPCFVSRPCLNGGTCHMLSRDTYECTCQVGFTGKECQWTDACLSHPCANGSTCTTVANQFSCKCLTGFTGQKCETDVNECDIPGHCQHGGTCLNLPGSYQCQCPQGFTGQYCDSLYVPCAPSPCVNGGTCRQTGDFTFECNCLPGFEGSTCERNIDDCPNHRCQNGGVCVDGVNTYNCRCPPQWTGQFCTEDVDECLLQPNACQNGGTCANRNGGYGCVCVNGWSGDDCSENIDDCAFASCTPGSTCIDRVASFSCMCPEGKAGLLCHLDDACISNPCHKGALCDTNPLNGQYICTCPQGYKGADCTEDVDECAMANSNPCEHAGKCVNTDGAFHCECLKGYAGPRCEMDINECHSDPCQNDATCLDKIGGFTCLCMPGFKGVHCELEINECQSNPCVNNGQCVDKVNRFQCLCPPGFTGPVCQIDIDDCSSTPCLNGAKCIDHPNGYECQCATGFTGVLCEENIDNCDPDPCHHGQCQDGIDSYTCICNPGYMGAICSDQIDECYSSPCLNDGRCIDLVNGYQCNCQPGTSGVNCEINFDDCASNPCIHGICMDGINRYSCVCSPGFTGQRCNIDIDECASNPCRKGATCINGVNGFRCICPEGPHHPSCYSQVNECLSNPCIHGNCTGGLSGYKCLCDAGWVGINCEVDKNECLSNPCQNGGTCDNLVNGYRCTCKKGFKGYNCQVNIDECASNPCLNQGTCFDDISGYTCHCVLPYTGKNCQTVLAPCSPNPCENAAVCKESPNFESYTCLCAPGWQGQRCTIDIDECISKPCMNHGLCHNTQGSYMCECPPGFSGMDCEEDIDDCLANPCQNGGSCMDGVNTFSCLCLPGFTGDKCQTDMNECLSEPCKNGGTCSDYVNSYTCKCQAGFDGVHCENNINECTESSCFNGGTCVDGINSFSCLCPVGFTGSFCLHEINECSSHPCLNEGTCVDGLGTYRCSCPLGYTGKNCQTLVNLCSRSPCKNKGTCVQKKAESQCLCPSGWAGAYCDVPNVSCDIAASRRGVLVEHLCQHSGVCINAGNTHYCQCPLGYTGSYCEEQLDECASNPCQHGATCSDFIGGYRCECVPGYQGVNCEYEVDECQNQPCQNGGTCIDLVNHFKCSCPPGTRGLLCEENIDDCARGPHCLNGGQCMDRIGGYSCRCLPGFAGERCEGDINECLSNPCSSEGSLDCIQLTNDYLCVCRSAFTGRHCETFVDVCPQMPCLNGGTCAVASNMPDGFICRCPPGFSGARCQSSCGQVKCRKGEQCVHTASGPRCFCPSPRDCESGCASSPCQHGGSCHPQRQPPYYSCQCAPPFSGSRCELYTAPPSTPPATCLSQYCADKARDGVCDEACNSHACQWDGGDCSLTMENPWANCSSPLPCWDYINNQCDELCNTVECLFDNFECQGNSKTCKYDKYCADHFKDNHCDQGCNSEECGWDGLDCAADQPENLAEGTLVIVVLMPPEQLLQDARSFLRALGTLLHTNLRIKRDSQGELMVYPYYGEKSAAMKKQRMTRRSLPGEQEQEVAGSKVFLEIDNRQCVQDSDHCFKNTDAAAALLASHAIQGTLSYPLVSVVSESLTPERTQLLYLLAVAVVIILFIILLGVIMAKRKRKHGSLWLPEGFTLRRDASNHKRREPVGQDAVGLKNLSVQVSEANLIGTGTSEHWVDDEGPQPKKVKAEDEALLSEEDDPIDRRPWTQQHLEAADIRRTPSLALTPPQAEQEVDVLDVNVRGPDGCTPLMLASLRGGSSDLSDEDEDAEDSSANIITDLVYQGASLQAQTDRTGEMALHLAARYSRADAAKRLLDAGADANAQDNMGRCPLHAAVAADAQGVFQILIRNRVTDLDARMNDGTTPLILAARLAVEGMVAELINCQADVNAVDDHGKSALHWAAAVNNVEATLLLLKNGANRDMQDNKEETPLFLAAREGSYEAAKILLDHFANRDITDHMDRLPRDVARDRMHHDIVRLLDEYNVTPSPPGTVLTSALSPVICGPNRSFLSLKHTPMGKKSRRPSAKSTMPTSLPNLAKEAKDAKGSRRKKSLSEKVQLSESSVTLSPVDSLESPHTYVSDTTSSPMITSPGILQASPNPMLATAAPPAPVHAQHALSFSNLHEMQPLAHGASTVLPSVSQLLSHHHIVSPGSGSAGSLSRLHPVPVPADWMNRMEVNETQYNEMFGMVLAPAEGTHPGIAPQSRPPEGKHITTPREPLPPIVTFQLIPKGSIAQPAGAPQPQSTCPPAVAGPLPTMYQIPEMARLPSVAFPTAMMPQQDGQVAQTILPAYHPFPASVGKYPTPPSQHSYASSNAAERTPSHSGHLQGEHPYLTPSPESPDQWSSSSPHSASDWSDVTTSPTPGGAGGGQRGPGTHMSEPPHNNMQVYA

SMILES | composite z-score [1] | composite z-score [2] | composite z-score [3] | composite z-score [4] | composite z-score [5] | composite z-score [6] | composite z-score [7] | z-score [8] | composite z-score [9] | composite z-score [10]
COCCOC(=O)N1C(=O)[C@@]2(c3cc(C#CCCO)ccc31)[C@H](C(=O)N1CCc3cc(OC)c(OC)cc3C1)[C@H]1C(=O)O[C@H](c3ccccc3)[C@H](c3ccccc3)N1[C@@H]2c1ccc(OCCO)cc1 | -0.392 | 0.282 | -0.0867 | 0.501 | 0.467 | 0.007 | 1.16 | -0.561 (inactive) | 0.242 | -0.216
COc1ccc([Si](C)(C)[C@@H]2[C@@H](CCO)O[C@]3(C(=O)N(Cc4ccccc4)c4ccc(N5C(=O)COc6ccccc65)cc43)[C@H]2C)cc1 | -0.169 | 0.217 | -0.0973 | 0.2 | 0.128 | 0.666 | 1.05 | -0.409 (inactive) | 0.17 | -0.0994
C=CCC(OC(C)=O)[C@@H]1[C@@H](N(Cc2cccc3ccccc23)C(=O)c2ccc(C)cc2)c2cc(OCCCO)ccc2N1C(=O)c1ccc2ccccc2c1 (stereo not given in full) | -0.0181 | 0.0379 | -0.152 | 0.409 | 0.145 | -0.126 | -0.163 | -1.8 (inactive) | 0.137 | 0.0695
[N-]=[N+]=NCc1ccccc1[C@H]1OC(c2ccc(OCCCO)cc2)=N[C@@]1(Cc1ccccc1N=[N+]=[N-])C(=O)NCCN1CCOCC1 | 0.0233 | 0.0401 | 0.14 | 0.981 | 1.61 | 1.49 | 1.1 | 0.342 (inactive) | 1.21 | 0.113
CC(C)C(CO)N1C(=O)[C@@H]2[C@H]3C(=O)OCC=C[C@H]3OC23C=CCN(Cn2nnc4ccccc42)C(=O)[C@@H]13 (stereo not given in full) | 0.449 | -0.292 | -0.192 | -0.579 | -1.06 | -0.78 | 0.332 | -0.194 (inactive) | -0.499 | -0.137
COc1ccc([Si](C)(C)[C@@H]2[C@@H](CCO)O[C@]3(C(=O)N(Cc4ccc(N5C(=O)c6ccccc6Oc6ccccc65)cc4)c4ccccc43)[C@H]2C)cc1 | 0.197 | -0.589 | -0.106 | -0.124 | -0.323 | 1.09 | 0.736 | -1.69 (inactive) | -0.0716 | -0.0324
C=CC[C@@]1(C(=O)NCCN2CCOCC2)N=C(c2ccc(OCCCO)cc2)O[C@@H]1c1ccccc1 | 0.424 | 1.64 | 0.0342 | 0.66 | 0.52 | 0.595 | 1.36 | 0.254 (inactive) | 1.16 | 0.124
COCCOC(=O)N1C(=O)[C@@]2(c3cc(C#CCNC(N)=O)ccc31)[C@H](C(=O)N1CCCCCCC1)[C@H]1C(=O)O[C@H](c3ccccc3)[C@H](c3ccccc3)N1[C@@H]2c1ccc(OCCO)cc1 | 1.03 | 0.303 | -0.0024 | 0.578 | 0.754 | 0.446 | 0.0222 | -0.557 (inactive) | 0.7 | 0.443
COCCCNC(=O)[C@@]1(C)c2ccccc2C(=O)N(c2ccc(C)cn2)[C@H]1c1ccc(CO)cc1 | -0.722 | -0.331 | -0.308 | -1.12 | -1.15 | 0.906 | 0.632 | 0.811 (inactive) | -0.892 | -0.439
C=C(C(=O)CC[C@H](OC(=O)c1cccnc1)c1ccc(OCCO)cc1)C(C)C | -0.241 | 1.43 | 0.0612 | 0.404 | 0.539 | 0.19 | 1.2 | 1.14 (inactive) | 0.995 | 0.0881
[N-]=[N+]=Nc1ccccc1[C@H]1OC(c2ccc(OCCCO)cc2)=N[C@@]1(Cc1ccccc1)C(=O)NCc1ccccc1 | -0.274 | -0.357 | 0.0722 | 0.639 | 1.12 | 0.883 | 0.567 | -1.55 (inactive) | 0.686 | 0.0373
Cc1ccc(S[C@]2(C(=O)NCc3ccccc3)CC(=O)N(C3Cc4ccccc4C3)[C@@H]2c2ccc(CO)cc2I)cc1 | -0.0093 | 0.247 | -0.123 | -0.257 | -0.312 | 1.64 | -0.185 | -1.73 (inactive) | -0.134 | -0.246
CCOC(=O)C[C@H]1[C@H](OC(=O)Cc2ccc3c(c2)OCO3)[C@@H](NC(=O)c2ccccc2)c2cc(OCCCO)ccc2N1C(=O)c1ccc2ccccc2n1 | -0.146 | -0.183 | -0.147 | 0.352 | 0.671 | 0.485 | 0.55 | -4.6 (inactive) | 0.0323 | -0.175
COCCCNC(=O)[C@]1(Cc2ccccc2)N=C(c2ccc(OCCCO)cc2)O[C@@H]1c1ccccc1N=[N+]=[N-] | 0.29 | 1.54 | 0.12 | 0.632 | 1.02 | 0.725 | 1.2 | -0.309 (inactive) | 1.47 | -0.0994
